Assay [1] in a line: AP1 Signaling Pathway (AID 357; active = well fitted curve in either direction with a large enough effect, not every such curve was filed as active;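 note: ME-180 reporter cells stimulated with EGF at its EC50 level; % is set by controls: 0 for no effect and ±100 for the full control effect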). Put shortly: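 First, ME-180 AP-1-bla cells were cultured overnight at 37 °C in low-serum Opti-MEM. Next, titrated compounds with EC50 EGF were incubated 5 hours. Finally, CCF4 was added for 2.5 hours and the 460/530 nm ratio recorded.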
Assay [2] is described as follows: NFAT Signaling Pathway (AID 444; active = well fitted curve in either direction with a large enough effect, not every such curve was filed as active;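 note: carbachol stimulus at about its EC50 of 1 µM final; % is set by controls: 0 for no effect and ±100 for the full control effect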). The settings on record: Jurkat NFAT-bla M1, carbachol, beta-lactamase ratio, 5 h; at 17.2 µM (top of the series) unless noted. Put shortly:
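Jurkat cells with NFAT-driven β-lactamase reporter and co-expressed M1 receptor, stimulated with carbachol (final 1 uM, ~EC50), compound titration, 5 h at 37 °C. CCF4 loaded 1 h at RT; 460/530 nm ratio gave %activity and AC50.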

A short description of assay [3]: Stat Signaling Pathway (AID 446; active = well fitted curve in either direction with a large enough effect, not every such curve was filed as active;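 note: ME-180 cervical cancer cells given 40 pM IL-6 alongside compound; SIE-controlled beta-lactamase reporter measured as 460/530 nm FRET emission ratio; % is set by controls: 0 for no effect and ±100 for the full control effect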). Summed up: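 Overnight-plated ME-180 cells bearing a STAT Inducible Element beta-lactamase reporter; 5 h co-exposure to compound and 40 pM IL-6; values normalized to 300 pM IL-6 and 125 nM JAK inhibitor controls.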
Assay [4] concerns the target Glucocorticoid receptor (Homo sapiens) (UniProt P04150). The assay can be described thus: GR-GFP Redistribution (AID 450;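 active = compounds whose dose series gives a full or clear partial fitted curve of increased nuclear translocation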; note: potency is the fitted concentration of half-maximal effect). The conditions noted are these: U2OS GR-GFP nuclear translocation, laser cytometry, 2 h.
Assay [5] has the same target. The assay can be described thus: GR-EFC Redistribution (AID 451; calls by dose curve; note: potency is the fitted concentration of half-maximal effect). The conditions noted are these: CHO-K1 GR-EFC translocation, beta-gal luminescence, 2 h. Put shortly:
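CHO-K1 cells expressing nuclear EA and GR-ED fragments of b-gal; compounds titrated up to 46 uM final, 2 h at 37 C. GR nuclear translocation read as complemented b-gal luminescence after 1 h RT detection.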

Assay [6] has as its target 3',5'-cyclic-AMP phosphodiesterase 4B (Homo sapiens) (UniProt Q07343). As to the kind of experiment: qHTS Assay for Inhibitors of PDE-IV (AID 607; active = well fitted activation curve with a large enough effect in the main read-out, with a control signal flat, not every such curve was filed as active; note: % of control where 0% means no effect). Put shortly: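 Live HEK293 cells with a modified cyclic nucleotide-gated (CNG) channel report intracellular cAMP via membrane-potential dye fluorescence (ex 535/em 590 nm). Endogenous PDE-IV was targeted. Compounds were tested at up to 22.9 uM final; RO 20-1724 100 uM served as control.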

Assay [7] can be described thus: qHTS Assay for Lipid Storage Modulators (AID 1519; calls by dose curve). The conditions noted are these: Drosophila S3 cells, BODIPY lipid droplet/cell ratio, laser cytometry, cells loaded with oleic acid. Put shortly:
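Cells seeded at 5,000 per well were treated with compounds over a concentration series and loaded with oleic acid (400 uM, as added). Lipid droplet fluorescence (488 nm excitation, 500-530 nm channel) was read by laser-scanning cytometry and normalized to 20 uM Triacsin C.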
(In general: qHTS replaces the single test concentration by a dilution series.)

The target in assay [8] is ATP-dependent 6-phosphofructokinase (Trypanosoma brucei brucei) (UniProt O15648). As to the kind of experiment: qHTS Assay to Find Inhibitors of T. brucei phosphofructokinase: hit validation (AID 492961).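 Note: luminescence reports ADP formed as PFK phosphorylates fructose-6-phosphate with ATP; % is set by controls: 0 for no effect and ±100 for the full control effect.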 Put shortly:
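Compounds titrated; %activity normalized to 0x and 1x enzyme controls, curve-fitted. Readout: ADP-Glo luminescence after 45 min room-temperature reaction of 1.25 nM PFK, 0.1 mM ATP, 0.5 mM F6P, pH 8.0.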

In assay [9] the target is Ubiquitin carboxyl-terminal hydrolase 1 (Homo sapiens) (UniProt O94782). The assay can be described thus: Inhibitors of USP1/UAF1: Pilot qHTS (AID 504865).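 Note: rhodamine fluorescence freed from ubiquitin-rhodamine substrate followed over time; top concentration of the series differs between compounds; % is set by controls: 0 for no effect and ±100 for the full control effect; nearly all actives have a fitted effect of over 35% in size.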 Summed up: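 1nM USP1/UAF1 + cpd, 15 min RT; start w/ Ub-Rho 150nM final; kinetic FL 480/540 nm, 6 reads q60 s. Buffer 50mM HEPES pH 7.8, 0.5mM EDTA, 1mM TCEP, 0.01% Tween-20, 0.1 mg/ml BSA.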
Assay [10] has as its target Luciferin 4-monooxygenase (Photinus pyralis) (UniProt P08659). The assay can be described thus: Biochemical firefly luciferase enzyme assay for NPC (AID 624030).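 Note: purified P. pyralis luciferase at 10 nM with luciferin and ATP substrate; 0% = DMSO and -100% = full luciferase inhibition by PTC124 control; nearly all actives have a fitted effect of over 70% in size.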 Put shortly:
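Purified P. pyralis luciferase at 10 nM in 50 mM Tris Acetate (final), luminescence read within 5 minutes of enzyme addition to compounds. Activity normalised to PTC124 versus DMSO; concentration-response curves classed by r2, magnitude and activity.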

Assay [11] is described as follows: qHTS profiling for inhibitors of Plasmodium falciparum proliferation (AID 504749).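 Note: 0% = DMSO vehicle and full inhibition = artemisinin control; nearly all actives have a fitted effect of over 60% in size.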 The conditions noted are these: P. falciparum in erythrocytes, SYBR Green DNA, 72 h. Summed up:
(§1)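 SYBR Green fluorescence (ex 485 nm, em 535 nm) reports parasite DNA after 72 h compound exposure of infected red cells at 0.3% parasitemia, 2.5% hematocrit; signal normalized to 0.29 uM artemisinin and vehicle wells.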

The test system of another assay is C2A. Described as above. The settings on record: P. falciparum in erythrocytes, SYBR Green DNA, 72 h; series mostly up to 12.8 µM. Put shortly:
as §1

The test system of a further assay is CP217. The assay is described as above. The conditions noted are these: P. falciparum in erythrocytes, SYBR Green DNA, 72 h; series mostly up to 12.8 µM. Summed up: as §1
A further assay deals with CP238. Described as above. The conditions noted are these: P. falciparum in erythrocytes, SYBR Green DNA, 72 h; series mostly up to 12.8 µM. Put shortly:
as §1

In another assay the test system is CP250. Described as above. The conditions noted are these: P. falciparum in erythrocytes, SYBR Green DNA, 72 h; series mostly up to 12.8 µM. Summed up:
as §1

Another assay relates to CP252. The description is as above. The settings on record: P. falciparum in erythrocytes, SYBR Green DNA, 72 h; series mostly up to 12.8 µM. Put shortly:
as §1

For the next assay, the system named is FAB9. The assay is described as above. The settings on record: P. falciparum in erythrocytes, SYBR Green DNA, 72 h; series mostly up to 12.8 µM. Put shortly:
as §1

A further assay deals with HB3. Described as above. The settings on record: P. falciparum in erythrocytes, SYBR Green DNA, 72 h; series mostly up to 12.8 µM. Summed up: as §1
The test system of another assay is SC27B. The description is as above. The settings on record: P. falciparum in erythrocytes, SYBR Green DNA, 72 h; series mostly up to 12.8 µM. Put shortly: as §1
Assay [12] addresses Mitogen-activated protein kinase 10 (Mus musculus) (UniProt Q61831). As to the kind of experiment: JNK3 AlphaScreen Assay (AID 530; active = well fitted curve in either direction with a large enough effect, not every such curve was filed as active). Summed up: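 HepG2 lysate (IL-1b/TNFa pre-activated) + biotin-GST-cJun 1-79 + anti-pSer73 cJun; cpd titration, 15 min RT; ATP 10 uM start; Tris pH 7.6, MgCl2, DTT, vanadate; beads in EDTA buffer; AlphaScreen.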
[13] abbreviates: measured here: cell count channel max response.
Setting [14] is: measured here: lipid channel max response.
The mark [15] stands for this setting: at 12.8 µM (top of the series), parasite line A.
[16] abbreviates: at 12.8 µM (top of the series), parasite line B.

Records with an inconclusive call do not appear. Active and inactive are the calls of the source. Unless noted, calls come from the whole dose curve; as a rule, active = well fitted curve in the direction sought with a large enough effect; inconclusive = small, poorly fitted or top-dose-only effect, or another doubt; inactive = no such curve, though single readings can be large; an effect the other way counts as inactive or inconclusive.

Sequence of Luciferin 4-monooxygenase (Photinus pyralis) (P08659 whole entry, looked up): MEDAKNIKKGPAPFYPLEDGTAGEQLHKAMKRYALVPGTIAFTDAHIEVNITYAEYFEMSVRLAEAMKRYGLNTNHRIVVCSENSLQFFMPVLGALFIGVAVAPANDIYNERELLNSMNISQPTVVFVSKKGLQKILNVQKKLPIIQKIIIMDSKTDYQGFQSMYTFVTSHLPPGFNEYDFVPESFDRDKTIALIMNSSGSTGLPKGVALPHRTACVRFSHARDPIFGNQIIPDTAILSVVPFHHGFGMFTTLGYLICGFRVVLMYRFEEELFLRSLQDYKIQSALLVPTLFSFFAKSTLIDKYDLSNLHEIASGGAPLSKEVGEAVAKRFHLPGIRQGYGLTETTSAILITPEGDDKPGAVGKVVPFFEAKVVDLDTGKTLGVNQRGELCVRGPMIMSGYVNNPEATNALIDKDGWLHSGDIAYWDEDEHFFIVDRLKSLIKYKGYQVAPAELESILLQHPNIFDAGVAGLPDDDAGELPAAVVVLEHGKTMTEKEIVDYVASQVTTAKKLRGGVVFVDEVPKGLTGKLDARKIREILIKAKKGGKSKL
Sequence of Glucocorticoid receptor (Homo sapiens) (P04150 whole entry, looked up): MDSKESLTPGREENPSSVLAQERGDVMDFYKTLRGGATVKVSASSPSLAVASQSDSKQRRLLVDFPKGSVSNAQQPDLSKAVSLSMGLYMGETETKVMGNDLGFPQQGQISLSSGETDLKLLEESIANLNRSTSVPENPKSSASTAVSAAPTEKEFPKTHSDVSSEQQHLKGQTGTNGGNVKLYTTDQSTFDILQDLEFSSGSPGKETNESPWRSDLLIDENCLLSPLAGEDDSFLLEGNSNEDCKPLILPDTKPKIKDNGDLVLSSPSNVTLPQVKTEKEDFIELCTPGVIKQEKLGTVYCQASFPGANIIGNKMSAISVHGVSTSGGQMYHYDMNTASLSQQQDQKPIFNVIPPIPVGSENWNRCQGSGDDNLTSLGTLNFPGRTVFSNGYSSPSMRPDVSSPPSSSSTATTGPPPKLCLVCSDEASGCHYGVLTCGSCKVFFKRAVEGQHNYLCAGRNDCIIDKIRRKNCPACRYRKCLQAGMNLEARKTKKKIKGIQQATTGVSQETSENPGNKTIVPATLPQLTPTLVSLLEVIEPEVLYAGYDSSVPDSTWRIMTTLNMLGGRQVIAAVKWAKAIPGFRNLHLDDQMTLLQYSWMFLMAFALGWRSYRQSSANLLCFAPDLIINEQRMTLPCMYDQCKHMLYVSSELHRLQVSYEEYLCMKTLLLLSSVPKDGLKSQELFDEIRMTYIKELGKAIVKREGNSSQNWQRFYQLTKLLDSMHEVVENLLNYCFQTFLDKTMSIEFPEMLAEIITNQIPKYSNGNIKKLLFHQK
Sequence of 3',5'-cyclic-AMP phosphodiesterase 4B (Homo sapiens) (Q07343 whole entry, looked up): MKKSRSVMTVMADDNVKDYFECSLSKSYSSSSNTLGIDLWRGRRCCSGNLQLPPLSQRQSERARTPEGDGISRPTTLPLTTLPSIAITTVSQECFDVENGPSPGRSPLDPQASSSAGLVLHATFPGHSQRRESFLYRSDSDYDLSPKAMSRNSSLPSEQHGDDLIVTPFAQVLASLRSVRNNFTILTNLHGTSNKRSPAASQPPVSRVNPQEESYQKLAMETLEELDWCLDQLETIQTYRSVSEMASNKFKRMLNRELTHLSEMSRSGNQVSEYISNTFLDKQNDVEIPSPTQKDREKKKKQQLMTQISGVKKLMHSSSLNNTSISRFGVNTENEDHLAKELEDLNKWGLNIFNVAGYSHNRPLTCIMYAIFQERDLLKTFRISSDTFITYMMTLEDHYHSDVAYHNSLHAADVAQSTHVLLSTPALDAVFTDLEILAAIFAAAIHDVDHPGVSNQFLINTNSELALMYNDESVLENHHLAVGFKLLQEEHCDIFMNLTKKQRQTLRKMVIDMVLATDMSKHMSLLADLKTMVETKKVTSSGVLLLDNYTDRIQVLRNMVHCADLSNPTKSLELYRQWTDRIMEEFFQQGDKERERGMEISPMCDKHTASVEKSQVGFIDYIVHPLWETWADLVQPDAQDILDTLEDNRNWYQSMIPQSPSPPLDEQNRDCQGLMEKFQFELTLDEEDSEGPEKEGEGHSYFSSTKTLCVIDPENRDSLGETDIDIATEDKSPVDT
Sequence of ATP-dependent 6-phosphofructokinase (Trypanosoma brucei brucei) (O15648 whole entry, looked up): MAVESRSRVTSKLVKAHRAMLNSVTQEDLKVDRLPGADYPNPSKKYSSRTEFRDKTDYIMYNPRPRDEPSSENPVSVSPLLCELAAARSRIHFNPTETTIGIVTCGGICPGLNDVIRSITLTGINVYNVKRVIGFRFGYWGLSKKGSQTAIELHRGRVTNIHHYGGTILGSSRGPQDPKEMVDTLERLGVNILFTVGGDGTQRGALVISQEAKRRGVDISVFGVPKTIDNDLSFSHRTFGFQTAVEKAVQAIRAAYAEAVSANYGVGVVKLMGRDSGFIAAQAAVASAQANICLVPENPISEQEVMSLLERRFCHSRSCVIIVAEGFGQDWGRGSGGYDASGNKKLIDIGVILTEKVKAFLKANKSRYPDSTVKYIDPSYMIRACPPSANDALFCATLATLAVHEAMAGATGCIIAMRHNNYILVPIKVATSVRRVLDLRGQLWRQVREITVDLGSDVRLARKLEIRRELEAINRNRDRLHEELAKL
Sequence of Ubiquitin carboxyl-terminal hydrolase 1 (Homo sapiens) (O94782 whole entry, looked up): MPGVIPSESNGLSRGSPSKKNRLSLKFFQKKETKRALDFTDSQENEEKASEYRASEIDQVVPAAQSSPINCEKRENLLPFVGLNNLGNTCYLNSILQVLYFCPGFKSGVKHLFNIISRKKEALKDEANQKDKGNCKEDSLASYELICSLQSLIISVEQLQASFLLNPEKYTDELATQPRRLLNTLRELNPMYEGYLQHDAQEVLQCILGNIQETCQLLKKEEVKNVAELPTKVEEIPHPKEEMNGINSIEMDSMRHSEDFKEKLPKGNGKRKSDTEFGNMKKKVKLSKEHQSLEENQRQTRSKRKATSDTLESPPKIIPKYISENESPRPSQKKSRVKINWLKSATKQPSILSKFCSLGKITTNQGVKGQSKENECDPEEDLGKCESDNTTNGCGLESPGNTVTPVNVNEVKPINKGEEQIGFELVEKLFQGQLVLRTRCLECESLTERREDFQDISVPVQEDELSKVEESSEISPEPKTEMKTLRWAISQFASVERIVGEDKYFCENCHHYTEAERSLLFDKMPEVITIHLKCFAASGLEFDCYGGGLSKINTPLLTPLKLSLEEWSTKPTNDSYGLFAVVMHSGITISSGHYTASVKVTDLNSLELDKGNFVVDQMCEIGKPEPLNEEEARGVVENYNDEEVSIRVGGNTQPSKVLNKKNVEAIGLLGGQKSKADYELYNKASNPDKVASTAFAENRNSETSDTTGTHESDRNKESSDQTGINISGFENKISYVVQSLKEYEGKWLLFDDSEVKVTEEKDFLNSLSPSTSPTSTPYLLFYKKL

`O=C1O[C@@H]([C@@H](O)CO)[C@@H](O)[C@H]1O`: the call in assay [1], in assay [3], in assay [6] and in assay [8] was inactive. In addition, the activity change, negative = inhibition in [2] is -7.5% (inactive); in assay [7] (at 25.7 µM (top of the series)), -0.208% (inactive). Also, the Potency in assay [4] and in [5] was > 20.6 µM (inactive) in each case. Besides, the max response in [7] (setting [13]) came to 8.38%; in assay [7] (setting [14]), 7.66%. Further, the Potency result (in assay [9]; in assay [10]; in the assay on C2A; in the assay on CP217; with CP238; in the assay on CP250) was “inactive” in each case. In addition, the Potency result in the assay with CP252, in the assay on FAB9, with HB3 and in the assay on SC27B was “inactive” throughout. The activity, negative = inhibition in [11] (at 28.7 µM (top of the series), parasite line A) is -5.65% (inactive); in [11] (at 28.7 µM (top of the series), parasite line B), 14.7% (inactive).
Consider `C[C@@H]1C[C@H](OC(=O)c2ccccc2O)CC(C)(C)C1`, for which the outcome in assay [1], in assay [3] and in [6] was inactive. The Potency in assay [5] is > 20.6 µM (inactive). Besides, the Potency entry in assay [12] and in assay [9] was “inactive” each time. Moreover, the activity change, negative = inhibition in [7] (at 25.7 µM (top of the series)) was -2.75% (inactive). Further, the max response in assay [7] (setting [13]) is -8.27%; in assay [7] (setting [14]), -10.7%.
As for `CC[C@](C)(CN(C)C)OC(=O)c1ccccc1`, the call in assay [1], in [3], in assay [6] and in [8] was inactive. Moreover, the activity change, negative = inhibition was -26.6% (inactive) in [2] and -5.12% (inactive) in assay [7] (at 25.7 µM (top of the series)). The Potency in [4] and in [5] was > 20.6 µM (inactive) in each case. In addition, the Potency entry (in assay [12]; in assay [9]; in [10]; in the assay with C2A; with CP217; with CP238) was “inactive” each time. In addition, the Potency result in the assay on CP250, in the assay on CP252, with FAB9, in the assay with HB3 and in the assay on SC27B was “inactive” in each case. In addition, the max response in [7] (setting [13]) is -9.58%; in assay [7] (setting [14]) it was -16.2%. Also, the activity, negative = inhibition in assay [11] (setting [15]) is 5.48% (inactive); in assay [11] (setting [16]), 4.88% (inactive).
`COc1ccc(OC)c([C@H](O)CNC(=O)CN)c1`: the result in assay [1], in assay [3], in assay [6] and in assay [8] was inactive. For the same molecule, the figures for the activity change, negative = inhibition in assay [2] and in [7] (at 25.7 µM (top of the series)) were -3.71% (inactive) and 0.926% (inactive), respectively. In addition, the Potency in [4] and in assay [5] was > 20.6 µM (inactive) throughout. The Potency result (in assay [12]; in [9]; in [10]; with C2A; in the assay with CP217; with CP238) was “inactive” throughout. For the same molecule, the Potency result in the assay with CP250, with CP252, in the assay on FAB9, in the assay on HB3 and in the assay with SC27B was “inactive” each time. Also, the max response in assay [7] (setting [13]) was 0.279%; in assay [7] (setting [14]) it was -0.25%. The figures for the activity, negative = inhibition in assay [11] (setting [15]) and in assay [11] (setting [16]) were -3.94% (inactive) and 1.53% (inactive), respectively.
For the molecule `C#C[C@@]1(OC(C)=O)CC[C@@H]2[C@@H]3CCC4=C[C@@H](OC(C)=O)CC[C@H]4[C@H]3CC[C@]21C`, the result in assay [1] was inactive. Further, the Potency in assay [4] and in assay [5] was > 20.6 µM (inactive) in each case. The Potency result in [12] and in [9] was “inactive” throughout. Besides, the activity change, negative = inhibition in [7] (at 25.7 µM (top of the series)) was -2.38% (inactive). For the same molecule, the max response in [7] (setting [13]) and in assay [7] (setting [14]) was -9.18% in each case.
On to `CS(=O)(=O)Nc1cccc(-c2nc(Nc3ccccc3)c3ccccc3n2)c1`, for which the outcome in assay [1] was inactive. The Potency in [5] is > 46 µM (inactive). For the same molecule, the Potency result in [12] was “inactive”. The activity change, negative = inhibition in assay [7] (at 57.5 µM (top of the series)) was 7.97% (inactive). Besides, the results for the max response in assay [7] (setting [13]) and in [7] (setting [14]) were -5.28% and 2.43%, respectively.
`COc1cc2cc3c4cc(OC)c(OC)cc4cc[n+]3c(C)c2cc1OC`: the molecule was called inactive in assay [1], in [3] and in assay [6]. Besides, the Potency in assay [4] and in assay [5] was > 20.6 µM (inactive) each time. Moreover, in [7] (at 25.7 µM (top of the series)), the activity change, negative = inhibition was 0.187% (inactive). Besides, the max response was -9.25% in assay [7] (setting [13]) and -9.88% in assay [7] (setting [14]). Further, the Potency result in assay [9] was “inactive”.

Source of the values: PubChem BioAssay (NCATS).
